ELG1 genotoxic: genotoxicity induction in ELG1-luciferase HEK293T cells; HEK293T ELG1-luciferase reporter, luminescence, 16 h; Potency, µM (series often up to 46 µM), without a hit: at the top dose activity change, positive = activation, actives largely listed as activators; 1.3% of 330,000 active; AID 504466; further: % of control where 0% means no effect; nearly all actives have a fitted effect of over 60% in size
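16 hr compound incubation (37 °C, 5% CO2) of HEK293T cells carrying luciferase-tagged ELG1; luciferase then measured by ONE-Glo luminescence after 30 min at RT.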
SMN2 splice enh: SMN2 splice variant enhancement | HEK293 SMN2-luciferase splicing reporter, luminescence, 30-36 h | Potency, µM (doses to about 46.1 µM), for the others: top-dose activity change, positive = activation, hits mostly activators | 2.8% of 210,000 active | AID 1458; further: % of control where 0% means no effect; nearly all actives have a fitted effect of over 55% in size
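HEK293 cells carry an SMN2 […]–luciferase reporter in which exon 7 inclusion puts luciferase in frame. Cells were plated 10-12 h before compound addition, then incubated 30-36 h at 37C. ONE-Glo luminescence was read; sodium butyrate at 4.5 mM final served as control.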
FLuc counter: inhibits or activates purified firefly luciferase, miR-21 counter-screen; AID 588342; 6.9% of 360,000 active; P08659; Potency, µM (titrated, usually from 57.5 µM), for the others: at the top dose activity change, negative = inhibition, hits mostly inhibitors; purified FLuc, Km substrates, luminescence inhibition;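 further: plate controls were vehicle for no effect and reference inhibitor for full effect; nearly all actives have a fitted effect of over 55% in size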
Target sequence (P08659 whole entry, looked up): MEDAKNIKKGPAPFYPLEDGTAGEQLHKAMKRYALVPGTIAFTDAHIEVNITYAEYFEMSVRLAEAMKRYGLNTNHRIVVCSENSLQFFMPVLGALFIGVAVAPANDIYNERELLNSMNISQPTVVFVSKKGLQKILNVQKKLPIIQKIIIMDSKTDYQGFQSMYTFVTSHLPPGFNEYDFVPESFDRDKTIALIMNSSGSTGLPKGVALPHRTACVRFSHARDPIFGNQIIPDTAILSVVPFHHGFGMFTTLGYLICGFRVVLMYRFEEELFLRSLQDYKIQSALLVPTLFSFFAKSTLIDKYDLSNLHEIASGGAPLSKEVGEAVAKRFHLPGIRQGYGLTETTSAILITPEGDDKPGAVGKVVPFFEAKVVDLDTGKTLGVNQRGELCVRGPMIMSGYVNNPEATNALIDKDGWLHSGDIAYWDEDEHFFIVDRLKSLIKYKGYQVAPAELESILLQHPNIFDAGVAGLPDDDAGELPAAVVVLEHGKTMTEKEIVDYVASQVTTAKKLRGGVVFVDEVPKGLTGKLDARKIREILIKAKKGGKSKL
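Purified P. pyralis luciferase (10nM final) with 10uM D-luciferin and 10uM ATP (Km levels) in 50mM Tris acetate pH 7.5, 10mM Mg acetate, 0.01% Tween-20, 0.05% BSA; qHTS 6-point titration, ~60 µM downward; luminescence read.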
Rab9 promoter act: activates the Rab9 promoter | Huh7 Rab9 promoter-luciferase reporter, luminescence, 24 h | Potency, µM (highest dose often 9.22 µM), without a hit: at the top dose activation, negative = inhibition, actives largely listed as activators | 2.8% of 320,000 active; further: % of control where 0% means no effect; nearly all actives have a fitted effect of over 60% in size
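Cells were plated at 1500 per well in reduced-serum medium with 10% FBS and left 2 h. Compound in DMSO was then added for 24 h at 37 °C. Reporter signal was read by luminescence after 10 min with luciferase detection reagent.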
ELG1 DNA repair: blocks ELG1-dependent DNA repair in HEK293T cells. 2.3% of 330,000 active. HEK293T ELG1-luciferase reporter, luminescence, 16 h; DNA damage induced by 5-fluorouridine. AID 504467. Potency, µM (series often up to 46.1 µM), inactives show at the highest dose activity change, negative = inhibition, usual class: inhibitors; further: on the % scale 0 is the no-effect control and ±100 the full control effect; nearly all actives have a fitted effect of over 55% in size
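Overnight (16 hr) co-exposure of 2,000 cells/well to 5-fluorouridine and compound at 37 °C preceded detection. Luciferase was quantified via ONE-Glo luminescence; loss of signal denotes inhibition.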
NPC1 prom act: activators of NPC1 promoter | Huh7 NPC1 promoter luciferase reporter, 24 h | Potency, µM (top dose mostly 9.22 µM), for inactives: at the highest dose activation, most hits filed as activators | 2.4% of 320,000 active; further: % of control where 0% means no effect; nearly all actives have a fitted effect of over 60% in size
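Luminescence read-out of NPC1 promoter-driven luciferase in stably transfected Huh7 cells; compounds delivered in DMSO and left 24 h at 37C, 5% CO2, qHTS titration format.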
Starred values were filed as active, the others as inactive; ? = inconclusive; . = not tested or not shown; [ ] = another dose, or the depositor's remark. Compounds with a hit are over-represented: about 9.3% of the library has one in this group of screens. The call rests on the fitted dose curve; in most records, active means well fitted curve in the direction sought with a large enough effect; inconclusive means small, poorly fitted or top-dose-only effect, or another doubt; inactive means no such curve, though single readings can be large; an effect the other way counts as inactive or inconclusive. Potency means the concentration at half of the fitted maximal effect.

SMILES	ELG1 genotoxic	SMN2 splice enh	FLuc counter	Rab9 promoter act	ELG1 DNA repair	NPC1 prom act
CC(NC(=O)CCCCCCN1C(=O)c2ccccc2C1=O)c1ccc2c(c1)CCCC2 (centres undefined)	-4%	-33%	0%	-9%	23µM*	-2%
Cc1ccc(NC(=O)c2ccc3ccccc3n2)cc1S(=O)(=O)N(C)C	?	22µM*	4.3µM*	2.8µM*	?	?
CNC(=S)Nc1cccc(C(=O)O)c1	-2%	9%	-6%	-2%	-7%	0%
CN(C)S(=O)(=O)c1ccc(C(=O)Nc2ccc3c(c2)CCC3)cc1	7%	.	19µM*	?	?	?
O=c1c2cccc(Cl)c2nc2n1Cc1ccccc1-2	?	.	12µM*	2.8µM*	?	?
CC1(C)C=Cc2cc3ccc(=O)oc3cc2O1	?	14µM*	11µM*	?	?	?
CCOc1ccc(NC(=S)NNc2ccnc3cc(Cl)ccc23)cc1	-15%	-67%	?	-11%	23µM*	-7%
CC(C)c1ccc(/C=N/NC(=O)CCNC(=O)c2ccccc2)cc1	23%	.	8.5µM*	?	?	?
Brc1ccc(CNCCCSc2ncccn2)cc1	-10%	.	2%	0%	-5%	4%
CCOc1ccc(-c2cc(-c3nc(-c4cc(OC)c(OC)c(OC)c4)no3)[nH]n2)cc1	.	.	21µM*	.	.	.
Cc1ccc(NC(=O)/C=C/c2ccc3c(c2)OCO3)cc1S(=O)(=O)N1CCOCC1	-11%	-51%	11µM*	-17%	?	-3%
CCN1CCN(C(=O)c2ccc3c(c2)N(Cc2ccccc2)C(=O)c2ccccc2S3=O)CC1 (centres undefined)	-2%	-8%	1%	6%	14%	1%
O=C(O)c1cccc(-c2ccc(/C=N/Nc3ccc([N+](=O)[O-])cc3)o2)c1	2%	.	11µM*	-4%	23%	1%
COc1cccc(-c2nnc3n2N=C(C(C)(C)C)CS3)c1	-18%	-54%	-1%	-3%	?	26%
O=C(c1cc(-c2ccccn2)nc2ccccc12)N1CCN(c2ncccn2)CC1	-7%	15%	?	11%	-10%	-5%
Cc1cccc(C)c1NC(=O)Cn1nnnc1N	0%	-8%	1%	2%	0%	1%
N/C(=N\OC(=O)c1cccs1)c1cccc(Br)c1	?	12%	1.1µM*	1%	?	-1%
C#CCOCCOCCOCCNc1nc(N2CCN(C(=O)[C@H](CCC(=O)O)n3cc(C(N)Cc4ccc(O)cc4)nn3)CC2)nc(N2CCN(C(=O)[C@H](Cc3cc4ccccc4[nH]3)n3cc(C(N)CC(C)C)nn3)CC2)n1 (some centres undefined)	4%	.	0%	2%	1%	-5%
CCOC(=O)CCSc1nc(C)c2cc(C)ccc2n1	18µM*	-6%	9.5µM*	22%	?	16%
O=C(/C=C/c1ccccc1Cl)c1cccnc1	14%	-18%	17µM*	1%	?	-4%
[O-]/[N+](=C/c1ccc(F)cc1)c1ccc(Cl)cc1	16µM*	11%	4.8µM*	18%	?	?
CC(=O)C1CCCN(C(=O)c2ccc3nc(Cc4cccc(Cl)c4)oc3c2)C1 (centres undefined)	-3%	.	5%	3%	0%	3%
COCCn1c(C)cc(/C=N/NC(=O)c2cc3ccccc3cc2O)c1C	1%	.	15µM*	16%	24%	-3%
C=CCNC(=O)c1cc(-c2ccc3c(c2)OCO3)on1	?	.	2.1µM*	0.56µM*	?	0.45µM*
CCNc1cc(=O)n(C)c(=O)n1C	0%	17%	-2%	2%	?	2%
O=S1(=O)N=C(Nc2ccc(N3CCOCC3)cc2)c2ccccc21	2%	?	13µM*	7%	12%	7%
CSc1nnc2c(n1)OC(C)=Nc1ccccc1-2	0%	6%	3%	-3%	3%	1%

High-throughput results deposited in PubChem by National Center for Advancing Translational Sciences (NCATS).
